Shiga inhibitor – A qHTS for Small Molecule Inhibitors of Shiga Toxin | Vero cells, Shiga toxin protein synthesis inhibition reporter | inhibition, % at 38.7 µM | actives 9.2% (n = 290,000) | AID 2315, 2010; in the data active = inhibition mostly above about 28%, no sharp cut-off; inactive = mostly below about 43%; note: 0% is about no effect
HCMV inh – qHTS Assay for inhibitors of the human cytomegalovirus (HCMV). HFF cells, HCMV-luciferase reporter, 72 h; stronger effect = lower value. activity change, negative = inhibition, % at 57.5 µM. actives 4.5% (n = 410,000). AID 1259415, 2018; in the data active = activity change below about -60%; inconclusive = no clear call, values can overlap the other calls; inactive = above about -39%; note: % is set by controls: 0 for no effect and ±100 for the full control effect
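Human foreskin fibroblasts infected with luciferase-reporter HCMV at MOI 1 PFU/cell, compounds at two doses. Luciferase measured 72 h post infection; normalized to buffer-only basal and Salinomycin (10uM) controls.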
HCV inh – qHTS Assay for Inhibitors of Hepatitis C Virus (HCV); Huh7.5.1 HCVcc-Cre infection, luciferase reporter, 44 h; Potency, µM (highest dose often 41.8 µM), without a hit: top-dose activity change, negative = inhibition, usual class: inhibitors; actives 3.4% (n = 340,000); AID 651820, 2012; note: potency is the fitted concentration of half-maximal effect; % is set by controls: 0 for no effect and ±100 for the full control effect
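Infectious HCVcc-Cre (~0.5 moi) was added to cells just after compound, with cells seeded 4 h earlier at 1,000 per well. Luciferase activity after 44 h culture reported infection; substrate was incubated 15 min at room temperature before reading.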
Pf growth 48h – Primary qHTS for delayed death inhibitors of the malarial parasite plastid, 48 hour incubation; P. falciparum luciferase growth in erythrocytes, 48 h; Potency, µM (series often up to 28.7 µM), for inactives: at the highest dose activity change, negative = inhibition, hits mostly inhibitors; actives 5.9% (n = 310,000); AID 504832, 2011; note: potency is the fitted concentration of half-maximal effect; % is set by controls: 0 for no effect and ±100 for the full control effect
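Firefly luciferase activity from engineered P. falciparum reports growth; inhibitors lower the luminescent signal. Cultures contained 2% hematocrit erythrocytes at 0.1% final parasitemia.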
Cycloheximide cs – Cycloheximide Counterscreen for Small Molecule Inhibitors of Shiga Toxin. cell reporter, cycloheximide protein synthesis inhibition counterscreen. max response, %. actives 12% (n = 300,000). AID 2314, 2010; in the data active = max response mostly above about 13%, no sharp cut-off; inactive = mostly below about 14%; note: read at 38.3 µM for the half of the compounds with a filed dose; 0% is about no effect
Pf growth 96h – Primary qHTS for delayed death inhibitors of the malarial parasite plastid, 96 hour incubation; P. falciparum luciferase reporter growth, 96 h; Potency, µM (doses to about 28.7 µM), for the others: top-dose activity change, negative = inhibition, actives largely listed as inhibitors; actives 6.9% (n = 320,000); note: potency is the fitted concentration of half-maximal effect; % is set by controls: 0 for no effect and ±100 for the full control effect
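P. falciparum expressing integrated firefly luciferase, in erythrocytes at 2% hematocrit, 0.05% parasitemia, incubated with compounds 96 h at 37 C, 5% CO2. Growth inhibition read as loss of luminescence; two-generation exposure targets delayed-death apicoplast inhibitors.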
The depositor's hits bear a star; ? = inconclusive; / = no result given; + = active, no number; ! = repeats disagree; [ ] = another dose, or the depositor's remark. Sampled rows, rich in hits. Any-hit rate of the full collection: about 21%. Unless noted, calls come from the whole dose curve; as a rule, active = well fitted inhibition curve with a large enough effect; inconclusive = small, poorly fitted or top-dose-only effect, or another doubt; inactive = no such curve, though single readings can be large or run the other way.

SMILES | Shiga inhibitor | HCMV inh | HCV inh | Pf growth 48h | Cycloheximide cs | Pf growth 96h
O=C(CN1CCN(C(=O)c2cncn2-c2ccccc2)CC1)Nc1ccccc1Cl | / | -14 | 26% | ? | / | 15µM*
COc1ccc(C2/C=C\CN(C(=O)C3CCCC3)C(C)C(=O)N2Cc2ccc(F)cc2)cc1 (stereo not drawn) | -2 | / | / | / | 4 | /
Cc1cc(C(=O)OCC(=O)c2cccc([N+](=O)[O-])c2)c2cccc(C)c2n1 | 24 | -2 | 5% | ? | 6 | 0.41µM*
COc1cccc(CNC(=O)CCCn2nc(C)c3c(C)n(-c4ccc(C)cc4)nc3c2=O)c1OC | -4 | ? | 13µM* | ? | -4 | ?
CN(CCCC(=O)Nc1ccc(Br)cc1F)S(=O)(=O)c1ccccc1 | 20 | ? | ? | -4% | 7 | 6.6µM*
Cc1ccc2c(=O)cc(C(=O)Nc3ccc(S(=O)(=O)N4CCCCCC4)cc3)oc2c1 | / | 6 | / | / | / | /
CC1CCC(C(C)C)C(OC(=O)COC(=O)c2cc(O)ccc2N)C1 (stereo not drawn) | 57* | -2 | ? | 7% | 24* | 1%
CCOC(=O)C1(Cc2ccccc2C)CCCN(C(=O)c2ccccn2)C1 (stereo not drawn) | 71* | 45 | -9% | -4% | 40* | ?
CC(C)=CCC/C(C)=C/CC/C(C)=C/CC/C=C(\C)CC/C=C(\C)CCC=C(C)C | / | / | / | -17% | / | -24%
COc1cc(-c2cc(C(=O)Nc3ccncc3)c3ccccc3n2)cc(OC)c1OC | / | -4 | ? | 8.3µM* | / | 4.1µM*
Cc1ccc(-c2nc3c(c(SCc4ccc(Br)cc4)n2)Cc2c(CO)cnc(C)c2O3)cc1 | / | -22 | / | / | / | /
Cc1ccc2oc(C(=O)NCc3ccc4c(c3)OCO4)c(C)c2c1 | 2 | -6 | 6% | 33% | 24* | 86%
O=C(OCc1cccc([N+](=O)[O-])c1)c1ccncc1 | 8 | ? | 8% | 18% | 14 | ?
Cc1ccc(C)n1-c1cccc(S(=O)(=O)N2CCOCC2)c1 | 7 | -3 | -23% | ? | 11 | 13µM*
CC(c1nnnn1C(C)(C)C)N(Cc1cccnc1)Cc1ccccc1Cl (stereo not drawn) | -16 | -11 | ? | 13µM* | -4 | /
Cc1nn(CCCC(=O)NCc2ccccc2)c(=O)c2nn(-c3ccccc3)c(C)c12 | -4 | ? | -10% | ? | -1 | -2%
CC(=O)c1ccc(NC(=S)Nc2ccn(Cc3ccc(Br)cc3)n2)cc1 | -8 | 24 | -2% | -19% | 1 | ?
COc1ccccc1N1CCN(C(=O)c2cnc(N3CCCCC3)c3ccccc23)CC1 | / | -37 | / | / | / | /
CC(=O)Nc1ccc(S(=O)(=O)N(C)c2ccc(OCC(=O)Nc3ccccc3C(C)=O)cc2)cc1 | / | -35 | ? | ? | / | ?
CSc1ccc(CNC(=O)c2cc3c(=O)n(Cc4ccco4)ccc3nc2C)cc1 | / | -28 | / | / | / | /
O=C(COc1ccccc1)N(Cc1cccnc1)c1nc2c(F)cccc2s1 | / | 0 | / | / | / | /
COc1cccc(CN2CCNC(=O)C2CC(=O)NCc2cn3ccccc3n2)c1OC (stereo not drawn) | -10 | -16 | 1% | 22% | -1 | 10µM*
Cc1ccsc1/C=N/NC(=O)CN1CCN(Cc2ccccc2)CC1 | -3 | -35 | 3% | 9% | 8 | 33%
O=C(CN1C(=O)c2ccc(Br)cc2C1=O)NCC1CCCO1 (stereo not drawn) | -6 | -2 | 16% | 7% | 8 | 48%
COc1ccc(C)cc1Nc1nc(C)nc2sc(C)cc12 | 3 | -28 | ? | 0%[0.00184 µM] | -6 | -15%
SMILES | Shiga inhibitor | HCMV inh | HCV inh | Pf growth 48h | Cycloheximide cs | Pf growth 96h
O=C(Nc1ncccn1)c1cccc(F)c1 | 21* | -76* | 14% | 50% | 11* | ?
CN(C)/C=C/c1onc(-c2c(F)cccc2Cl)c1C#N | 109* | -26 | -28% | 16% | 27* | 6%
Cc1csc(=N)n1-c1ccc(Cl)cc1 | 176* | ? | -15% | 134% | 59* | 45%
COc1ccccc1C(=O)NC(CCSC)C(=O)Nc1ccc(C)c(S(=O)(=O)N2CCOCC2)c1 (stereo not drawn) | / | -2 | ? | / | / | /
COc1cccc2cc(-c3nc4sc(C(=O)Nc5ccc(F)cc5F)c(C)c4c(=O)[nH]3)c(=O)oc12 | / | + | / | / | / | /
Cc1ccc(NCc2cccn2-c2nnc(N3CCC(C(=O)NCCc4ccccc4)CC3)s2)cc1 | / | -39 | / | / | / | /
CCOc1ccc2nc(NC(=O)c3cnc(C)cn3)sc2c1 | 24 | -11 | 5% | / | 18* | ?
CCOC(=O)CSc1nnc(-c2ccc(S(=O)(=O)N3CCOCC3)cc2)n1-c1ccccc1 | 1 | -8 | 8% | 7.4µM* | 0 | /
CCN(C(=O)C(=O)c1c[nH]c2ccccc12)c1ccccc1 | 19 | 27 | -3% | 28% | 18* | ?
COCO[C@H]([C@@H](C)C=C(Br)Br)[C@@H](C)COCc1ccc(OC)cc1 | 8 | / | / | / | 13 | /
COc1ccc2[nH]cc(/C=N/NS(=O)(=O)c3ccc(C)cc3)c2c1 | 15 | -64* | 11µM* | 5% | 1 | 27%
CCN1CCN(CCCNC(=O)CCC(=O)N2CCOc3ccc(Cl)cc32)CC1 | -2 | 0 | 13% | 3% | -1 | ?
Cc1ccc(S(=O)(=O)N2CCOCC2)cc1C(=O)OCC(=O)Nc1ccc2[nH]c(=O)[nH]c2c1 | / | -4 | 7% | 36% | / | 2%
Nc1cc2c(cc1[N+](=O)[O-])-c1ccccc1C2=NO | / | -68* | ? | / | / | /
CCC1CCC(C(=O)NC(CCSC)C(=O)NCCc2ccc(S(N)(=O)=O)cc2)CC1 (stereo not drawn) | -5 | -26 | -5% | 19% | 6 | 16%
CNc1nc(-c2ccc3c(c2)CCN3C(=O)c2ccc(F)cc2)cs1 | 91* | -19 | ? | 20% | 45* | ?
Cc1nnc(NC(=O)C(C)Sc2nnc(-c3ccco3)n2C(C)C)s1 (stereo not drawn) | -3 | 6 | 8% | -2% | -1 | 10%
COCC(C)NC(=O)c1cc2c(ccc3ccccc32)oc1=O (stereo not drawn) | 22* | -6 | -7% | -4% | 24* | 125%
Cc1ccc2nc3c(c(Nc4cccc(O)c4)c2c1)CCC3 | -12 | 12 | -23% | 5.2µM* | 2 | 22%
COC(=O)C1=C(C)N(Cc2cccc(C(F)(F)F)c2)C(=NCc2ccccc2C(F)(F)F)NC1c1cccc(F)c1 (stereo not drawn) | / | -78* | / | / | / | /
CC(C)NC1(C(N)=O)CCN(Cc2ccccc2)CC1 | / | -24 | 6% | / | / | /
COc1ccc(OCc2cc(C(=O)N3CCN(CC4CC4)CC3)no2)c(Cl)c1 | 55* | -13 | 6% | 14% | 52* | ?
